Laboratory results: PubChem BioAssay (Tox21)
Results filed as inconclusive are left out. Unmarked numbers belong to inactive results. Calls come from the whole dose curve; as a rule, active = well fitted inhibition curve with a large enough effect in the repeat runs; inconclusive = weak or mixed curves, or effect the other way; inactive = no such curve, though single readings can be large or run the other way.

biological target: Androgen receptor (Homo sapiens) (UniProt P10275); assay: qHTS assay to identify small molecule antagonists of the androgen receptor (AR) signaling pathway using the MDA cell line (AID 743042; note: nearly all actives have a fitted effect of over 55% in size); settings: MDA-kb2 AR-luc, MMTV luciferase, R1881 antagonist, 16 h; series mostly up to 70.3 µM; activity change, negative = inhibition: at the top concentration
How it was run: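 MDA-kb2 breast carcinoma cells carrying MMTV-luciferase (AR/GR responsive) were co-treated with compounds and the agonist R1881 for 16 h at 37C. Inhibition read as ONE-Glo luminescence; CellTiter-Fluor fluorescence measured in parallel for cytotoxicity.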
% is set by controls: 0 for no effect and ±100 for the full control effect.

Androgen receptor (Homo sapiens), sequence (P10275 whole entry, looked up): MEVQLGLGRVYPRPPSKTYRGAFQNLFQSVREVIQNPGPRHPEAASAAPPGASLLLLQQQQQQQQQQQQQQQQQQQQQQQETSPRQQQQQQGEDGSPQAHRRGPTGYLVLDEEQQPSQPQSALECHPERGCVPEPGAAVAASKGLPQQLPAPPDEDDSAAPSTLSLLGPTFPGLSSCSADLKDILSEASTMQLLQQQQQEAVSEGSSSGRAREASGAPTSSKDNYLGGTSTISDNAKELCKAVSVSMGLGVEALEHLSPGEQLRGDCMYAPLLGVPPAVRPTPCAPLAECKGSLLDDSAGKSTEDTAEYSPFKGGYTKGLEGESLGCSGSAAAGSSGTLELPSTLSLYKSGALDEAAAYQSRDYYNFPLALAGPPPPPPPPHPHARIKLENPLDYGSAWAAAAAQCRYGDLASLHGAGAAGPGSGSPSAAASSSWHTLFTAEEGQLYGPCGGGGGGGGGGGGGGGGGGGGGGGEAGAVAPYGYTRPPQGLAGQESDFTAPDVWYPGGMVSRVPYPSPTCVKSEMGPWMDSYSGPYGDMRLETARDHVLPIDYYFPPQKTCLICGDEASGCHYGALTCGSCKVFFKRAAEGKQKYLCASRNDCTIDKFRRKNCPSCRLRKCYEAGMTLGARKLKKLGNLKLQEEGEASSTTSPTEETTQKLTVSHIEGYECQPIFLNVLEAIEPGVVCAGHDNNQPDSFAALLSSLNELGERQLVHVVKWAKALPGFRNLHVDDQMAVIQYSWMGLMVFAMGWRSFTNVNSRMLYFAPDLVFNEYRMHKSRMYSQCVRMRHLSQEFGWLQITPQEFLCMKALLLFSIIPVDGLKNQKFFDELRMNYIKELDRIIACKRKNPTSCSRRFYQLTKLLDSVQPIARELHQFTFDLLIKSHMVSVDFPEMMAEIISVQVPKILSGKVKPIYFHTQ

| Compound | activity change, negative = inhibition [%] |
| --- | --- |
| CC[C@H]1OC(=O)C[C@@H](O)[C@H](C)[C@@H](O[C@@H]2O[C@H](C)[C@@H](O)[C@H](N(C)C)[C@H]2O)[C@@H](CCN2C[C@H](C)C[C@H](C)C2)C[C@@H](C)C(=O)/C=C/C(C)=C/[C@@H]1CO[C@@H]1O[C@H](C)[C@@H](O)[C@@H](OC)[C@H]1OC | 8.41 |
| c1ccc2c(c1)OCC(CN1CCCCC1)O2 (stereo unspecified) | 5.04 |
| C[N+]1(CCCCC[N+]2(C)CCCC2)CCCC1 | 0.46 |
| O=C(O)[C@@H]1C[C@H](CP(=O)(O)O)CCN1 | 3.37 |
| COc1ccc(/C=C/C(=O)Nc2ccccc2C(=O)O)cc1OC | 57 |
| CCCCCCCCCCCCCCCC(=O)OC[C@H](COP(=O)([O-])OCC[N+](C)(C)C)OC(=O)CCCCCCCCCCCCCCC | 5.29 |
